# From the supplement of paper PMC8728848
# Only a selection was taken, and the strongest signals are over-represented in it overall.
# Columns and labels:
# Assay in all cases: glycan array binding signal (z-score within array); higher = stronger binding
# Settings in all cases: glycan notation: IUPAC condensed, linker removed
# Gal(b1-6)Gal = target: Gal(b1-6)Gal
# How it was run: (§1)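 Glycan array data were curated from 3228 arrays in the Consortium for Functional Glycomics database and kept only where the protein sequence was available. Glycan names were converted to IUPAC-condensed notation, and columns mapping to the same glycan were averaged. The binding signal is a within-array Z-score, averaged across arrays of the same protein sequence at different concentrations or buffers and across linkers. Negative Z-scores can be read as non-binding.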
# Gal3S(b1-4)GlcNAc = target: Gal3S(b1-4)GlcNAc
# How it was run: as §1
# [1] = target: Gal3S(b1-4)[Fuc(a1-3)]Glc
# How it was run: as §1
# GalNAc(a1-3)GalNAc = target: GalNAc(a1-3)GalNAc
# How it was run: as §1
# [2] = target: GalNAc(b1-3)Gal(a1-4)Gal(b1-4)GlcNAc
# How it was run: as §1
# GalNAc(b1-4)GlcNAc = target: GalNAc(b1-4)GlcNAc
# How it was run: as §1
# GlcA(b1-3)GlcNAc = target: GlcA(b1-3)GlcNAc
# How it was run: as §1
# [3] = target: GlcNAc(b1-3)Gal(b1-4)GlcNAc(b1-2)Man(a1-3)[GlcNAc(b1-3)Gal(b1-4)GlcNAc(b1-2)Man(a1-6)]Man(b1-4)GlcNAc(b1-4)GlcNAc
# How it was run: as §1
# [4] = target: GlcNAc(b1-3)Gal(b1-4)GlcNAc(b1-3)Gal(b1-4)GlcNAc(b1-3)Gal(b1-4)GlcNAc(b1-2)Man(a1-3)[GlcNAc(b1-3)Gal(b1-4)GlcNAc(b1-3)Gal(b1-4)GlcNAc(b1-3)Gal(b1-4)GlcNAc(b1-2)Man(a1-6)]Man(b1-4)GlcNAc(b1-4)[Fuc(a1-6)]GlcNAc
# How it was run: as §1
# [5] = target: GlcNAc(b1-3)Gal(b1-4)GlcNAc(b1-3)Gal(b1-4)GlcNAc(b1-3)Gal(b1-4)GlcNAc(b1-3)Gal(b1-4)GlcNAc(b1-2)Man(a1-3)[GlcNAc(b1-3)Gal(b1-4)GlcNAc(b1-3)Gal(b1-4)GlcNAc(b1-3)Gal(b1-4)GlcNAc(b1-3)Gal(b1-4)GlcNAc(b1-2)Man(a1-6)]Man(b1-4)GlcNAc(b1-4)GlcNAc
# How it was run: as §1
# [6] = target: GlcNAc(b1-3)Gal(b1-4)GlcNAc(b1-3)Gal(b1-4)GlcNAc(b1-3)Gal(b1-4)GlcNAc(b1-3)Gal(b1-4)GlcNAc(b1-2)Man(a1-3)[GlcNAc(b1-3)Gal(b1-4)GlcNAc(b1-3)Gal(b1-4)GlcNAc(b1-3)Gal(b1-4)GlcNAc(b1-3)Gal(b1-4)GlcNAc(b1-2)Man(a1-6)]Man(b1-4)GlcNAc(b1-4)[Fuc(a1-6)]GlcNAc
# How it was run: as §1
# [7] = target: GlcNAc(b1-3)Gal(b1-4)GlcNAc(b1-3)Gal(b1-4)GlcNAc(b1-3)Gal(b1-4)GlcNAc(b1-3)Gal(b1-4)GlcNAc(b1-2)[GlcNAc(b1-3)Gal(b1-4)GlcNAc(b1-3)Gal(b1-4)GlcNAc(b1-3)Gal(b1-4)GlcNAc(b1-3)Gal(b1-4)GlcNAc(b1-6)]Man(a1-6)[GlcNAc(b1-3)Gal(b1-4)GlcNAc(b1-3)Gal(b1-4)GlcNAc(b1-3)Gal(b1-4)GlcNAc(b1-3)Gal(b1-4)GlcNAc(b1-2)Man(a1-3)]Man(b1-4)GlcNAc(b1-4)[Fuc(a1-6)]GlcNAc
# How it was run: as §1
# GlcNAc(b1-3)Man = target: GlcNAc(b1-3)Man
# How it was run: as §1
# MurNAc(b1-4)GlcNAc = target: MurNAc(b1-4)GlcNAc
# How it was run: as §1
# [8] = target: Neu5Ac(a2-3)Gal(b1-3)GalNAc(b1-4)[Neu5Ac(a2-8)Neu5Ac(a2-3)]Gal(b1-4)Glc
# How it was run: as §1
# [9] = target: Neu5Ac(a2-3)Gal(b1-4)GlcNAc(b1-2)Man(a1-3)[Neu5Ac(a2-3)Gal(b1-4)GlcNAc(b1-2)Man(a1-6)]Man(b1-4)GlcNAc(b1-4)GlcNAc
# How it was run: as §1
# [10] = target: Neu5Ac(a2-3)Gal(b1-4)GlcNAc(b1-3)Gal(b1-4)GlcNAc(b1-2)Man(a1-3)[Neu5Ac(a2-3)Gal(b1-4)GlcNAc(b1-3)Gal(b1-4)GlcNAc(b1-2)Man(a1-6)]Man(b1-4)GlcNAc(b1-4)GlcNAc
# How it was run: as §1
# [11] = target: Neu5Ac(a2-3)Gal(b1-4)GlcNAc(b1-3)Gal(b1-4)GlcNAc(b1-3)Gal(b1-4)GlcNAc(b1-2)Man(a1-3)[Neu5Ac(a2-3)Gal(b1-4)GlcNAc(b1-3)Gal(b1-4)GlcNAc(b1-3)Gal(b1-4)GlcNAc(b1-2)Man(a1-6)]GalNAc
# How it was run: as §1
# [12] = target: Neu5Ac(a2-3)Gal(b1-4)GlcNAc(b1-3)Gal(b1-4)GlcNAc(b1-6)[Gal(b1-3)]GalNAc
# How it was run: as §1
# [13] = target: Neu5Ac(a2-3)Gal(b1-4)[Fuc(a1-3)]GlcNAc(b1-6)[Gal(b1-3)]GalNAc
# How it was run: as §1
# [14] = target: Neu5Ac(a2-6)Gal(b1-4)GlcNAc(b1-2)Man(a1-3)[GlcNAc(b1-2)Man(a1-6)]Man(b1-4)GlcNAc(b1-4)GlcNAc
# How it was run: as §1
# [15] = target: Neu5Ac(a2-6)Gal(b1-4)GlcNAc(b1-2)Man(a1-3)[Neu5Ac(a2-3)Gal(b1-4)GlcNAc(b1-2)Man(a1-6)]Man(b1-4)GlcNAc(b1-4)GlcNAc
# How it was run: as §1
# [16] = target: Neu5Ac(a2-6)Gal(b1-4)GlcNAc(b1-2)[Neu5Ac(a2-6)Gal(b1-4)GlcNAc(b1-4)]Man(a1-3)[GlcNAc(b1-4)][Neu5Ac(a2-6)Gal(b1-4)GlcNAc(b1-2)[Neu5Ac(a2-6)Gal(b1-4)GlcNAc(b1-6)]Man(a1-6)]Man(b1-4)GlcNAc(b1-4)GlcNAc
# How it was run: as §1
# [17] = target: Neu5Ac(a2-6)Gal(b1-4)GlcNAc(b1-3)Gal(b1-4)GlcNAc(b1-3)Gal(b1-4)GlcNAc(b1-2)Man(a1-3)[Neu5Ac(a2-6)Gal(b1-4)GlcNAc(b1-3)Gal(b1-4)GlcNAc(b1-3)Gal(b1-4)GlcNAc(b1-2)Man(a1-6)]GalNAc
# How it was run: as §1
# [18] = target: Neu5Ac(a2-6)Gal(b1-4)GlcNAc6S
# How it was run: as §1
# [19] = target: Neu5Ac(a2-6)GalNAc(b1-4)GlcNAc6S
# How it was run: as §1
# [20] = target: Neu5Gc(a2-8)Neu5Ac(a2-3)Gal(b1-4)GlcNAc
# How it was run: as §1
binder,measurement,setting,value
"GST-Gap1 (Streptococcus parasanguinis), A1C3L5 (protein) MFYFVPSWYNGQRQWYYDTPWWFRVKNRMTFDDSVNQVKMFLQGQEEIGLMILNYQPQLRYFLHKQNIFGIYYWSFFDDIQNITRSYTKIIHLKDLNWPEGCEFLYSPFAVVVRLKGEIFAIVNYAEDGNLHSVSFQKNGKVTKDYIFDDRGFLSSILYYDIDERPLYQDYLNINGVWQVREFLKKENDPTPILMINDFSDQTFSKKYYNGWEELIKERLAIFQNNHVENEDVFVLASDTQHNQLVSSIFKEHRKIYSFFGNRFNLENLGQDRISINDATFLVVDTEKNEELLRKTCENLVFKSIPIVRLSPFDSRLRLGHSQTVKEQIIYFHIDNIELDELYSVIAIILELMTLHLDIELRIVTFRQDFQLDLLKTWIIDFIKTNHFEDLLFKQISEGENEIEDEGEIELSRIAMECFTNENQIIKCLDTARLVIDLGIEPDLYTQIASISAGIPQINRVSSDYVIHQKNGLVISDISKLSSAIEFYFDGLFNWNEALIYAVRKMSDYTSGKILKQWKGMLKKK",glycan array binding signal (z-score),Gal(b1-6)Gal,0.538
same,glycan array binding signal (z-score),Gal3S(b1-4)GlcNAc,0.12
same,glycan array binding signal (z-score),[1],-0.553
same,glycan array binding signal (z-score),GalNAc(a1-3)GalNAc,-0.202
same,glycan array binding signal (z-score),[2],0.159
same,glycan array binding signal (z-score),GalNAc(b1-4)GlcNAc,-0.452
same,glycan array binding signal (z-score),GlcA(b1-3)GlcNAc,5.69
same,glycan array binding signal (z-score),[3],0.668
same,glycan array binding signal (z-score),[4],2.14
same,glycan array binding signal (z-score),[5],0.361
same,glycan array binding signal (z-score),[6],-0.16
same,glycan array binding signal (z-score),[7],0.811
same,glycan array binding signal (z-score),GlcNAc(b1-3)Man,-0.28
same,glycan array binding signal (z-score),MurNAc(b1-4)GlcNAc,-0.969
same,glycan array binding signal (z-score),[8],0.39
same,glycan array binding signal (z-score),[9],-1.31
same,glycan array binding signal (z-score),[10],2.28
same,glycan array binding signal (z-score),[11],2.15
same,glycan array binding signal (z-score),[12],-0.747
same,glycan array binding signal (z-score),[13],1.35
same,glycan array binding signal (z-score),[14],-0.335
same,glycan array binding signal (z-score),[15],0.84
same,glycan array binding signal (z-score),[16],-0.54
same,glycan array binding signal (z-score),[17],2.53
same,glycan array binding signal (z-score),[18],0.323
same,glycan array binding signal (z-score),[19],-0.037
same,glycan array binding signal (z-score),[20],-0.655
